The source made the active and inactive calls. Rule for the calls: active = hit-call score of the fitted dose curve at least 0.9, where 1 is the maximum; inactive = score below 0.9.
Experiment: CCTE_Padilla_ZF_Score.General: CCTE's 144 Hour Post-fertilization zebrafish Assay Score for General Malformation, Padilla Lab (AID 2284411)
Procedure: CCTE_Padilla_ZF_Phenotype_Score is a whole embryo, multiplexed assay using zebrafish ova exposed for 144 hours post fertilization on a 96-well plate.CCTE_Padilla_ZF_Score.General is one of one assay component(s) measured or calculated from the CCTE_Padilla_ZF_Phenotype_Score assay. It is designed to make measurements of zebrafish development as detected with brightfield microscopy of developing zebrafish embryos.Data from the assay component CCTE_Padilla_ZF_Score.General was analyzed into 1 assay endpoints. This assay endpoint, CCTE_Padilla_ZF_Score.General, was analyzed in the positive analysis fitting direction relative to DMSO as the negative control and baseline of activity. Using a type of viability reporter, gain-of-signal activity can be used to understand changes in developmentals as they relate to the whole embryo. To generalize the intended target to other relatable targets, this assay endpoint is annotated to the zebrafish development intended target family, where the subfamily is embryonic morphogenesis.
Zebrafish husbandry: Wild type adult zebrafish (Danio rerio; undefined outbred stock obtained from Aquatic Research Organisms, Hampton, NH, 03842) were housed in an AAALAC-approved animal facility at 28C with a 14:10 h light: dark cycle (lights on at 08:30 h). Adult fish (2-3 females per male; density = 15-20 adults per tank) were kept in one of several 9-liter (L) flow-through colony tanks (Aquaneering Inc., San Diego, CA). All adults in a colony tank were placed in a 2 L (static) breeding tank (Aquatic Habitats, Apopka, FL) one hour prior to light onset. Typically, adults from two to three colony tanks were mated on the same day. Two hours after light onset the adults were returned to the colony tank. All embryos were gathered from each breeder tank, pooled, and placed in a 28C water bath for 2 h, followed by two washes with 0.06% bleach (v/v) in 10% Hanks' Balanced Salt Solution (13.7 mM NaCl 0.54 mM KCl, 25 uM Na2HPO4, 130 uM CaCl2 100 um MgSO4 and 420 um NaHCO3,), hereafter referred to as Hanks' solution, for 5 min in order to remove any residual bacteria or fungi. Immediately following washing, the embryos were examined, and healthy embryos were separated from dead or unfertilized eggs and moved into fresh Hanks'. Chemical exposures: Zebrafish embryos were exposed in 96-well plates. Between 6- and 8-hours post fertilization (hpf), healthy embryos (with chorions) were transferred, one embryo per well, into 96 well (0.5 mL) microtiter plates (Cell Culture-Treated, Flat-Bottom Microplate 96 well [Corning Costar, Kennebunk, ME; Cat 09-761-145]) filled with 200 uL of Hanks' solution. A random number generator was used to assign the order in which the rows of embryos were plated in 96 well plates each week. After plating, the embryos were dosed with 0.8 uL of the chemical dosing solution then immediately sealed with AlumaSeal II (Excel Scientific Inc, Victorville, CA) to prevent volatilization of the chemicals, and then placed in a leakproof secondary container. These containers were placed in an incubator maintained on a 14:10 h light: dark cycle at 26C for rearing. On 5 dpf, live larvae were gently moved out of the plate with test chemicals and into a new 96 well mesh plate (Millipore Corp., Bedford, MA) with just the Hanks' solution. Once within the mesh well plate, the animals were rinsed with 400 uL of fresh Hanks' three times, and then the plates were covered with a non-adhesive material (Microseal A, BioRad, Hercules, CA), plate lid added, and then plate sides wrapped in Parafilm (PM992, Bermis Company, Neenah, WI), and returned to the incubator. […]

Q: Which outcome does the source give for `CCCCCCC=O` here?
A: inactive

Q: For `CCCCCCOC(=O)CCCCC(=O)OCCCCCC`, which outcome is on record?
A: inactive

Q: For `C[N+](C)(C)CCCNS(=O)(=O)C(F)(F)C(F)(F)C(F)(F)C(F)(F)C(F)(F)C(F)(F)C(F)(F)C(F)(F)F`, which outcome is on record?
A: inactive

Q: For `CCCCCCCO`, which outcome is on record?
A: inactive

Q: With `c1ccc2sc(SSN3CCOCC3)nc2c1` as the molecule, how does the outcome read?
A: inactive

Q: For `C=CC(=O)OCCCCCCCC(C)C`, which outcome is on record?
A: inactive

Q: Which outcome does the source give for `C=CCCCCCCCCC=O` here?
A: inactive

Q: Which outcome does the source give for `C=CC(=O)NC(C)(C)C` here?
A: inactive

Q: Which outcome does the source give for `O=C(O)C(F)(F)C(F)(F)C(F)(F)C(F)(F)C(=O)O` here?
A: inactive

Q: For `C=CC(=O)OCCCCCCOC(=O)C=C`, which outcome is on record?
A: inactive

Q: For `COc1ccc(C(=O)c2ccccc2)c(O)c1`, which AC50 is on record?
A: 7.03 µM (active)

Q: For `c1ccc2c(c1)[nH]c1ccccc12`, which outcome is on record?
A: inactive

Source: PubChem BioAssay (EPA / NIEHS)
